Experimental data from PubChem BioAssay (Tox21).
Records with an inconclusive call do not appear. Active and inactive are the calls of the source. Calls come from the whole dose curve; as a rule, active = well fitted curve in the direction sought with a large enough effect in the repeat runs; inconclusive = weak or mixed curves; inactive = no such curve, though single readings can be large; an effect the other way counts as inactive or inconclusive.

Experiment: qHTS RealTime-Glo MT Cell Viability Assay in HepG2 cells - 32 hour (AID 1224877); note: nearly all actives have a fitted effect of over 55% in size
Details: RealTime-Glo luminescence; series mostly up to 76.8 µM; activity change, negative = cytotoxic: at the top concentration
In short: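 Viability was tracked continuously by NanoLuc luminescence from prosubstrate reduced by living HepG2 cells, at successive time points over 40 h of compound exposure. Cells with reagent were preincubated 5 h at 37 °C before compound addition.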
% is set by controls: 0 for no effect and ±100 for the full control effect; potency is the fitted concentration of half-maximal effect.

| SMILES | activity change, negative = cytotoxic | Potency |
| --- | --- | --- |
| CCOC(=O)OC(=O)OCC | -2.55% (inactive) |  |
| C/C=C/C(=O)OCC(C)C | -4.17% (inactive) |  |
| [Cl][Sc]([Cl])[Cl] | 2.37% (inactive) |  |
| COC(=O)c1ccc([N+](=O)[O-])cc1 | 8.59% (inactive) |  |
| CCCCCCCCCCCCS(=O)(=O)Cl | 9.6% [at 15.8 µM] (inactive) |  |
| CSc1ccc(O)cc1C | 4.33% (inactive) |  |
| CN(C)CCOc1ccc(/C(=C(/CCCl)c2ccccc2)c2ccccc2)cc1 |  | 40.9 µM (active) |
| COCCC(=O)OC | -1.09% (inactive) |  |
| COc1cccc(-c2ccc(/C=C\CN3CCCCCC3)cc2Cl)c1 |  | 48.7 µM (active) |
| CCN(CCC#N)c1ccc(N=Nc2ccc([N+](=O)[O-])cc2)cc1 | 5.71% (inactive) |  |
| Nc1cc([N+](=O)[O-])ccc1Cl | 2.48% (inactive) |  |
| O=c1[nH]cccc1O | 6.84% (inactive) |  |
| CCN(CC)c1ccc(C=O)cc1 | 4.62% (inactive) |  |
| CC(CC(C)(C)C)CC(C)(C)CC(C)(C)C (centres undefined) | 13.6% [at 35.3 µM] (inactive) |  |
| CCCCCCCCCC[N+](C)(CCCCCCCCCC)CCC[Si](OC)(OC)OC |  | 49 µM (active) |
| CN1CCN(C)CC1 | 12.5% (inactive) |  |
| NC(=O)C1CO1 (centres undefined) | 16.1% (inactive) |  |
| CC1(C)[C@H](C(=O)OCc2cccc(Oc3ccccc3)c2)[C@@H]1C=C(Cl)Cl | 1.71% (inactive) |  |
| COc1cc2ncnc(Nc3cccc(Cl)c3)c2cc1OC | 8.78% [at 15.8 µM] (inactive) |  |

| SMILES | activity change, negative = cytotoxic | Potency |
| --- | --- | --- |
| CN1CCN(c2ccccc2/C=C2\SCCN(c3ccc(Cl)c(Cl)c3)C2=O)CC1 |  | 21.9 µM (active) |
| COc1cc(C(C)C)ccc1C | 7.91% [at 15.8 µM] (inactive) |  |
| C1CCSC1 | -5.94% (inactive) |  |
| CCCCCN=C(N)N/N=C/c1c[nH]c2ccc(OC)cc12 |  | 5.35 µM (active) |
| CCc1cccc(C)c1N(C(=O)CS(=O)(=O)O)C(C)COC (centres undefined) | 11.6% (inactive) |  |
| N#CCCOCCC#N | 11.1% (inactive) |  |
| CCCCCCCCSCc1cc(C)c(O)c(CSCCCCCCCC)c1 | -5.31% (inactive) |  |
| Nc1ccc(F)c([N+](=O)[O-])c1 | 8.81% (inactive) |  |
| CCCCNc1ccc(NCCCC)c2c1C(=O)c1ccccc1C2=O | -3.72% [at 15.8 µM] (inactive) |  |
| CCc1c(C)cc(N)c(CC)c1N | 3.39% (inactive) |  |
| C=Cc1ccc(O)c(OC)c1 | -0.746% (inactive) |  |
| Nc1ccc(Oc2cccc(Oc3ccc(N)cc3)c2)cc1 | -3.19% (inactive) |  |
| Nc1ccc(Cl)c([N+](=O)[O-])c1 | -7.41% (inactive) |  |
| CCNc1nc(NC(C)(C)C)nc(OC)n1 | 0.0144% (inactive) |  |
| CN1CCN(CCCN2c3ccccc3Sc3ccc(C(F)(F)F)cc32)CC1 |  | 23.9 µM (active) |
| C=C(C)CCO | 9.23% (inactive) |  |
| O=C(O)CN(CCCN(CC(=O)O)CC(=O)O)CC(=O)O | 7.15% [at 15.8 µM] (inactive) |  |
| CN(C[C@@H](CC[N+]12CCC(C3CCCCC3)(CC1)CC2)c1ccc(Cl)c(Cl)c1)C(=O)c1cc(C(F)(F)F)cc(C(F)(F)F)c1 |  | 24.5 µM (active) |

Experiment: A CellTox Green Cytotoxicity Assay to monitor cytotoxicity in HepG2 cells - 24 hour (AID 1224878); note: nearly all actives have a fitted effect of over 45% in size
Details: CellTox Green fluorescence; series mostly up to 76.8 µM; cytotoxicity: at the top concentration
In short: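 HepG2, 600 cells/well premixed w/ CellTox Green; 5 h settle, 37 C/5% CO2; pintool cpd add (DMSO); 37 C, 40 h; fluorescence read at 0, 8, 16, 24, 32, 40 h.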

| SMILES | cytotoxicity | Potency |
| --- | --- | --- |
| CCOC(=O)OC(=O)OCC | 5.65% (inactive) |  |
| C/C=C/C(=O)OCC(C)C | 1.86% (inactive) |  |
| [Cl][Sc]([Cl])[Cl] | 25.9% (inactive) |  |
| COC(=O)c1ccc([N+](=O)[O-])cc1 | -12.9% (inactive) |  |
| CCCCCCCCCCCCS(=O)(=O)Cl | -12.5% [at 15.8 µM] (inactive) |  |
| CSc1ccc(O)cc1C | -11.1% (inactive) |  |
| CN(C)CCOc1ccc(/C(=C(/CCCl)c2ccccc2)c2ccccc2)cc1 |  | 32.5 µM (active) |
| COCCC(=O)OC | -1.74% (inactive) |  |
| COc1cccc(-c2ccc(/C=C\CN3CCCCCC3)cc2Cl)c1 |  | 43.4 µM (active) |
| CCN(CCC#N)c1ccc(N=Nc2ccc([N+](=O)[O-])cc2)cc1 | -13.9% (inactive) |  |
| Nc1cc([N+](=O)[O-])ccc1Cl | 11.2% (inactive) |  |
| O=c1[nH]cccc1O | -0.0041% (inactive) |  |
| CCN(CC)c1ccc(C=O)cc1 | -6.37% (inactive) |  |
| CC(CC(C)(C)C)CC(C)(C)CC(C)(C)C (centres undefined) | -11.9% [at 35.3 µM] (inactive) |  |
| CCCCCCCCCC[N+](C)(CCCCCCCCCC)CCC[Si](OC)(OC)OC |  | 21.9 µM (active) |
| CN1CCN(C)CC1 | -9.2% (inactive) |  |
| NC(=O)C1CO1 (centres undefined) | 0.919% (inactive) |  |
| CC1(C)[C@H](C(=O)OCc2cccc(Oc3ccccc3)c2)[C@@H]1C=C(Cl)Cl | 16.1% (inactive) |  |
| COc1cc2ncnc(Nc3cccc(Cl)c3)c2cc1OC | -17.9% [at 15.8 µM] (inactive) |  |

| SMILES | cytotoxicity | Potency |
| --- | --- | --- |
| CN1CCN(c2ccccc2/C=C2\SCCN(c3ccc(Cl)c(Cl)c3)C2=O)CC1 |  | 24.5 µM (active) |
| COc1cc(C(C)C)ccc1C | -14.9% [at 15.8 µM] (inactive) |  |
| C1CCSC1 | 3.35% (inactive) |  |
| CCCCCN=C(N)N/N=C/c1c[nH]c2ccc(OC)cc12 |  | 5.35 µM (active) |
| CCc1cccc(C)c1N(C(=O)CS(=O)(=O)O)C(C)COC (centres undefined) | -14.7% (inactive) |  |
| N#CCCOCCC#N | -8.62% (inactive) |  |
| CCCCCCCCSCc1cc(C)c(O)c(CSCCCCCCCC)c1 | -0.438% (inactive) |  |
| Nc1ccc(F)c([N+](=O)[O-])c1 | -21.7% (inactive) |  |
| CCCCNc1ccc(NCCCC)c2c1C(=O)c1ccccc1C2=O | -4.17% [at 15.8 µM] (inactive) |  |
| CCc1c(C)cc(N)c(CC)c1N | -11.1% (inactive) |  |
| C=Cc1ccc(O)c(OC)c1 | -0.626% (inactive) |  |
| Nc1ccc(Oc2cccc(Oc3ccc(N)cc3)c2)cc1 | 0.394% (inactive) |  |
| Nc1ccc(Cl)c([N+](=O)[O-])c1 | 2.11% (inactive) |  |
| CCNc1nc(NC(C)(C)C)nc(OC)n1 | 1.84% (inactive) |  |
| CN1CCN(CCCN2c3ccccc3Sc3ccc(C(F)(F)F)cc32)CC1 |  | 21.3 µM (active) |
| C=C(C)CCO | -19.9% (inactive) |  |
| O=C(O)CN(CCCN(CC(=O)O)CC(=O)O)CC(=O)O | -12.4% [at 15.8 µM] (inactive) |  |
| CN(C[C@@H](CC[N+]12CCC(C3CCCCC3)(CC1)CC2)c1ccc(Cl)c(Cl)c1)C(=O)c1cc(C(F)(F)F)cc(C(F)(F)F)c1 |  | 24.5 µM (active) |
